Where a name gives a salt, the structure may show the parent alone.
Columns and labels:
Assay in all cases: Euclidean distance of Cell Painting phenotypic profile (signed KS, 77 features) to DMSO centroid (dimensionless distance); 5 or 10 uM (library dependent); higher = stronger phenotypic change vs DMSO (phenoactivity)
Conditions in all cases: 48 h
786-O = tested on: 786-O
In short: (§1)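 Five cancer lines and a healthy fibroblast line received library compounds at 10 or 5 uM (library-dependent, 0.1% DMSO final) for 48 h. Stained cells were imaged confocally at 20X (9 fields/well). Harmony extracted 77 features, each scored as a signed Kolmogorov-Smirnov statistic against same-plate vehicle wells. Profiles were plate-position corrected, correlation-weighted and replicate-averaged at the top dose. Phenoactivity is the Euclidean distance from each profile to the median vehicle profile.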

A549 = tested on: A549
In short: as §1

DU145 = tested on: DU145
In short: as §1

FB = tested on: FB
In short: as §1

HEPG2 = tested on: HEPG2
In short: as §1

OVCAR4 = tested on: OVCAR4
In short: as §1

SMILES	Euclidean distance (786-O)	Euclidean distance (A549)	Euclidean distance (DU145)	Euclidean distance (FB)	Euclidean distance (HEPG2)	Euclidean distance (OVCAR4)
O=C(Cn1cnnn1)N[C@@H]1C(=O)N2C(C(=O)O)=C(CSc3nncs3)CS[C@H]12 [Ceftezole]	1.01	0.658	0.963	1.09	0.476	0.782
O=C1CC[C@H](N2Cc3c(OCc4ccc(CN5CCOCC5)cc4)cccc3C2=O)C(=O)N1 [Iberdomide(CC220)]	1.05	1.02	0.711	1.32	1.24	0.967
CC(=O)SCC(Cc1ccccc1)C(=O)NCC(=O)OCc1ccccc1 (centres undefined) [Racecadotril]	1.61	0.894	0.905	1.14	0.452	1.68
C[C@]1(COc2ccc(N3CCC(Oc4ccc(OC(F)(F)F)cc4)CC3)cc2)Cn2cc([N+](=O)[O-])nc2O1 [Delamanid]	0.922	1.11	0.888	0.823	0.492	0.969
CCOC(=O)c1ccc(N)cc1 [Benzocaine hydrochloride]	0.675	0.334	0.563	0.896	0.264	0.998
CCCCCCCCCCCCCCCC(=O)O[C@@H]1[C@@H](O)[C@@H](O)[C@@H]([C@H](NC(=O)[C@@H]2C[C@@H](CCC)CN2C)[C@H](C)Cl)O[C@@H]1SC [Clindamycin palmitate HCl]	1.39	1.05	0.981	1.12	0.578	1.08
CCOC(=O)C(C)(C)Oc1ccc(Cl)cc1 [Clofibrate]	0.866	0.429	1.7	1.41	0.393	0.939
C[C@H](Cc1cc2c(c(C(N)=O)c1)N(CCCO)CC2)NCCOc1ccccc1OCC(F)(F)F [Silodosin]	2.28	1.27	1.57	2.6	2.41	1.57
O=C(Nc1ncc(SCCN2CCCC2)s1)[C@]1(c2ccc(S(=O)(=O)C3CC3)cc2)C[C@H]1C1CCCCC1	5.07	2.38	3.02	3.03	3.45	1.44
CCS(=O)(=O)N1CCN(c2ccc(Nc3ncc(C(N)=O)c(NC4CC4)n3)cc2)CC1	2.57	3.03	3.16	2.62	2.51	3.39
CN(C)CCC=C1c2ccccc2COc2ccccc21 [Doxepin HCl]	1.22	1.14	1.36	1.45	0.967	2.09
CC(C)C[C@H](NC(=O)CNC(=O)c1cc(Cl)ccc1Cl)B1OC(=O)C(CC(=O)O)(CC(=O)O)O1	4.77	3.73	5.36	3.94	4.23	4.36
COC(=O)C1=C(C)NC(C)=C(C(=O)OCC(C)C)C1c1ccccc1[N+](=O)[O-] (centres undefined) [Nisoldipine]	2.53	0.958	1.95	1.86	2.21	1.43
O=C1OCCN1/N=C/c1ccc([N+](=O)[O-])o1 [Furazolidone]	1.14	1.26	1.02	1.13	0.999	1.09
CCCN1CCCC[C@H]1C(=O)Nc1c(C)cccc1C [Ropivacaine]	1.19	1.64	0.902	1.93	1.18	1.31
Nc1c2c(nc3ccccc13)CCCC2 [Tacrine HCl]	0.888	0.485	0.636	1.21	0.472	1.16
COc1cc(N2CCC(N3CCN(C)CC3)CC2)ccc1Nc1ncc(Cl)c(Nc2ccccc2P(C)(C)=O)n1	1.49	2.29	2.68	4.2	1.51	1.74
C=CC(=O)Nc1cccc(Oc2nc(Nc3ccc(N4CCN(C)CC4)c(F)c3)nc3[nH]ccc23)c1 [Avitinib (AC0010)]	4.87	4.16	3.49	3.92	3.45	3.76
CCOC(=O)C1=C(C)NC(C)=C(C(=O)OC)C1c1cccc([N+](=O)[O-])c1 (centres undefined) [Nitrendipine]	1	0.871	0.908	1.33	0.709	0.934
O=c1oc2ccccc2c(O)c1Cc1c(O)c2ccccc2oc1=O [Dicoumarol]	0.633	0.618	0.712	0.872	0.701	0.783
CC1=C(C(=O)OC(C)C)C(c2cccc([N+](=O)[O-])c2)C(C(=O)OC2CN(C(c3ccccc3)c3ccccc3)C2)=C(N)N1 (centres undefined) [Azelnidipine]	1.85	3.31	1.12	1.17	1.44	2.01
CCN(CC)CCOCCOC(=O)C1(c2ccccc2)CCCC1 [Pentoxyverine Citrate]	0.795	0.55	0.661	0.588	0.353	0.939
Cc1cc(Nc2nc(N[C@@H](C)c3ccc(F)cc3)c(C#N)cc2F)n[nH]1	3.5	3.48	2.73	2.42	2.18	2.77
CC(C)CC(=O)Nc1n[nH]c2c1CN(C(=O)C1CCN(C)CC1)C2(C)C	3.52	3	2.9	2.96	2.82	4.04
Cc1ccccc1C(C(=O)NC1CCCCC1)N(C(=O)Cn1ccnc1C)c1cccc(F)c1 (centres undefined)	1.02	1.06	1.01	1.52	0.839	1.59

SMILES	Euclidean distance (786-O)	Euclidean distance (A549)	Euclidean distance (DU145)	Euclidean distance (FB)	Euclidean distance (HEPG2)	Euclidean distance (OVCAR4)
CCOc1cc(CC(=O)N[C@@H](CC(C)C)c2ccccc2N2CCCCC2)ccc1C(=O)O [Repaglinide]	1.98	0.783	1.26	1.42	1.04	1.55
N[C@@H]1CONC1=O [D-Cycloserine]	1.67	1.18	1.43	0.939	0.865	0.96
O=C(O)c1cc(O)c(O)c(O)c1 [Gallic acid]	1.13	0.673	0.909	1.31	0.825	0.935
CC(=O)[C@]1(O)Cc2c(O)c3c(c(O)c2[C@@H](O[C@H]2C[C@H](N)[C@H](O)[C@H](C)O2)C1)C(=O)c1ccccc1C3=O [Idarubicin HCl]	5.7	4.85	4.5	4.44	5.24	6.18
O=C(O)P(=O)(O)O [Foscarnet Sodium]	1.83	0.762	1.18	0.986	0.776	1.11
Nc1ccc(-c2ccc3ncc4ccc(=O)n(-c5cccc(C(F)(F)F)c5)c4c3c2)cn1 [Torin 2]	5.09	3.59	1.08	1.45	1.26	2.88
Cc1cccc(C)c1OCC(=O)N[C@@H](Cc1ccccc1)[C@@H](O)C[C@H](Cc1ccccc1)NC(=O)[C@H](C(C)C)N1CCCNC1=O [Lopinavir]	2.06	1.69	1.44	1.1	0.896	1.92
Nc1nc(N)c2nc(-c3cccc(O)c3)cnc2n1	0.828	1.47	1.28	2.43	0.858	1.9
CC(=O)Nc1cccc2c1c(Sc1ccc(Cl)cc1)c(C)n2CC(=O)O	0.872	0.72	1.15	0.772	0.51	0.868
CN(Cc1cc(Br)cc(Br)c1N)C1CCCCC1 [Bromhexine]	0.96	1.02	0.619	0.847	0.566	1.03
O=C(C[S+]([O-])Cc1ccco1)NC/C=C\COc1cc(CN2CCCCC2)ccn1 (centres undefined) [Lafutidine]	0.976	1.04	1.52	1.4	2.06	1.4
Nc1ccc(S(=O)(=O)NC(=O)c2ccccc2)cc1 [Sulfabenzamide]	0.937	0.388	0.77	0.837	0.665	1.75
Cc1c(OCC(F)(F)F)ccnc1C[S@@+]([O-])c1nc2ccccc2[nH]1 [Dexlansoprazole]	0.708	0.614	0.925	1.52	0.629	1.1
CCCCCCCCCCCCCCCCCCOP(=O)([O-])OC1CC[N+](C)(C)CC1 [Perifosine (KRX-0401)]	1.95	1.09	0.853	1.23	2.19	1.79
Cc1cc(-n2c(=O)[nH]c(=O)n(C)c2=O)ccc1Oc1ccc(SC(F)(F)F)cc1 [Toltrazuril]	1.07	0.597	0.914	0.686	0.651	1.41
O=C1NCC2(CCN(CCc3ccccc3)CC2)O1 [Fenspiride HCl]	0.914	1.2	1.2	1.2	1.08	1.26
CCC1=C(C)CN(C(=O)NCCc2ccc(S(=O)(=O)NC(=O)N[C@H]3CC[C@H](C)CC3)cc2)C1=O [Glimepiride]	1.39	0.608	0.621	0.992	0.508	0.801
CCNC(=O)c1[nH]nc(-c2cc(Cl)c(O)cc2O)c1-c1ccc(OC)cc1	2.94	3.74	2.8	3.65	3.19	2.79
CC(O)Cn1cnc2c1c(=O)n(C)c(=O)n2C (centres undefined) [Proxyphylline]	1.48	0.998	0.788	0.934	0.686	1.03
CN(C)Cc1ccc(S(=O)(=O)n2ccc(/C=C/C(=O)NO)c2)cc1 [Resminostat]	2.67	2.99	2.58	3.52	2.9	2.81
O=C(NOC[C@H](O)CO)c1ccc(F)c(F)c1Nc1ccc(I)cc1F	3.1	2.57	3.66	3.5	2.03	2.63
CN(C)CCCN1c2ccccc2CCc2ccccc21 [Imipramine HCl]	1.05	0.896	1.15	1.55	1.13	1.33
CCOC(=O)O[C@]1(C(=O)OCCl)CC[C@H]2[C@@H]3CCC4=CC(=O)C=C[C@]4(C)[C@H]3[C@@H](O)C[C@@]21C [Loteprednol etabonate]	1.18	2.23	1.71	1.66	0.658	1.81
CC(C)OC(=O)[C@H](C)N[P@](=O)(OC[C@H]1O[C@@H](n2ccc(=O)[nH]c2=O)[C@](C)(F)[C@@H]1O)Oc1ccccc1 [Sofosbuvir (PSI-7977. GS-7977)]	1.34	0.693	1.07	0.694	0.59	1.01

— the supplement of paper PMC10127200
